Our source for the Potency values is PubChem BioAssay AID485297 (National Center for Advancing Translational Sciences (NCATS), 2010).

About 9,100 (2.8%) of roughly 320,000 compounds were called active. A call without a number means that no potency is given here. Not shown: some 3% with an inconclusive outcome. Calls come from the whole dose curve; as a rule, active = well fitted activation curve with a large enough effect; inconclusive = small, poorly fitted or top-dose-only effect; inactive = no such curve, though single readings can be large or run the other way. The sample as a whole holds a higher share of actives than the screen did.
Potency is the fitted concentration of half-maximal effect.

A short description of the experiment: qHTS Assay for Rab9 Promoter Activators. Note: nearly all actives have a fitted effect of over 60% in size. The settings on record: Huh7 Rab9 promoter-luciferase reporter, luminescence, 24 h; series mostly up to 9.22 µM. An outline of the steps: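 Luminescence from Amplite-detected luciferase (10 minutes, ambient) reports Rab9 promoter activation. Before that, stable Rab9-luciferase Huh7 cells (1500/well, reduced-serum OP-MEM I plus 10% FBS) were exposed to compound for 24 hours at 37C.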
Consider `Cc1ccc(NC(=O)CCN2C(=O)c3ccccc3C2=O)cc1C`, for which the Potency entry is “inactive”.

With `CC1(C)O[C@@H]2[C@H](O1)[C@@H](CO)O[C@H]2n1c(N2CCCCC2)nc2c(N)ncnc21`, the Potency entry was “inactive”.

On to `CN(C(=O)CSc1nnc(-c2ccc3c(c2)OCO3)o1)C1CCS(=O)(=O)C1` (centres undefined), for which the Potency result was “inactive”.

As to `O=[N+]([O-])c1ccc2oc(-c3cccc(O)c3)nc2c1`, the Potency is 3160 nM (active).

In the case of `O=C(O)c1ccc(N/N=C/c2cn(-c3ccccc3)nc2-c2cccs2)cc1`, the Potency was 447 nM (active).

Regarding `COc1ccc(-c2nc3n(c2Br)CCC3)cc1`, the Potency is 2510 nM (active).

With `Fc1ccccc1/C=N/n1c(-c2cccnc2)n[nH]c1=S`, the Potency entry is “inactive”.

For the compound `CCC(=O)Nc1ccc(C(=O)NNC(=O)c2ccc(Cl)cc2)cc1`, the Potency result was “inactive”.

Turning to `O=C(Nc1ccc2c(c1)OCCO2)c1cnccn1`, the Potency was 2000 nM (active).

On to `Cc1ccc(S(=O)(=O)Cc2cc(-c3ccc(Cl)cc3)no2)cc1`, for which the Potency result is “inactive”.

Consider `CC(=O)Cn1cnc2c(cnn2-c2ccccc2)c1=O`, for which the Potency result is “inactive”.

Turning to `O=C(NCCSc1ncc(-c2ccccc2)[nH]1)c1ccco1`, the Potency result is “inactive”.

Take `Cc1nc(-c2ccc(NC(=O)c3cccs3)cc2)cs1`: the Potency is 398 nM (active).

`Cc1ccc(C(=O)Nc2c(C#N)c(C)c(C)n2Cc2ccccc2)cc1`: the Potency result was “inactive”.

`CC(=O)Oc1ccc(-c2nc3c(C)cccc3c(=O)o2)cc1`: the Potency entry is “inactive”.

As to `CCN1C(=O)C(=O)N(CC(=O)Nc2cc(C)ccc2C)C1=O`, the Potency entry was “inactive”.

For the compound `CN(CC(=O)Nc1ccc(F)c(F)c1F)C(=O)C1CC(=O)N(C2CCCC2)C1` (centres undefined), the Potency entry is “inactive”.

For `COc1ccc(CN(Cc2ccco2)S(=O)(=O)c2ccc(S(=O)(=O)N3CCCC3)cc2)cc1`, the Potency entry is “inactive”.

`Cc1ccc(SCCC(=O)NC(C(C)C)C(C)C)cc1`: the Potency result was “inactive”.

Consider `O=C(Nc1cccnc1)c1cc(Cl)ccc1Cl`, for which the Potency entry was “inactive”.

As to `CCOC(=O)c1cc2ccccc2n1CC(=O)c1ccccc1`, the Potency entry is “inactive”.

Regarding `COCc1c(C(=O)OCC(=O)Nc2ccc(OC(F)F)cc2)oc2ccccc12`, the Potency entry was “inactive”.

With `Cc1ccc(C)c(OCc2cc(C(=O)N3CCN(c4cnccn4)CC3)no2)c1`, the Potency result was “inactive”.

In the case of `O=C(Nc1nnc(-c2ccccc2)o1)c1cc(-c2cccs2)nc2ccccc12`, the Potency result was “inactive”.

In the case of `Cc1ccc(-c2csc(NC(=O)C3=COCCO3)n2)cc1C`, the Potency entry was “inactive”.

For the compound `Cc1ccc2nc(-c3ccc(Br)cc3)cn2c1`, the Potency was 316 nM (active).

For `CCCCN(C(=O)c1ccc(S(=O)(=O)N2CCOCC2)cc1)C1CCS(=O)(=O)C1` (centres undefined), the Potency entry is “inactive”.

In the case of `CC(NC(=O)Nc1ccc2c(c1)OCO2)c1ccncc1` (centres undefined), the Potency result is “inactive”.

For the compound `Cc1ccc(C(=O)CN2C(=O)NC3(CCOc4ccccc43)C2=O)s1` (centres undefined), the Potency entry was “inactive”.

On to `COc1cc2ccccc2cc1C(=O)Nc1nc(C)c(C(C)=O)s1`, for which the Potency was 3980 nM (active).

With `Cc1cccc(Nc2nc(-c3ccccc3)cs2)n1`, the Potency was 3980 nM (active).

On to `C/C(=N\NC(=O)C(N)=O)c1ccc2c(c1)OCCO2`, for which the Potency result was “inactive”.

Consider `O=C(Nc1ccc(Cl)cc1)c1cccc(OC(=S)N2CCOCC2)c1`, for which the Potency entry was “inactive”.

With `CCCCN(CC)C(=O)c1ccccc1Oc1ccccc1`, the Potency entry was “inactive”.

On to `O=S(=O)(c1cccc(S(=O)(=O)N2CCC(n3nnc4ccccc43)CC2)c1)N1CCCCC1`, for which the Potency entry is “inactive”.

In the case of `OC(COc1ccc(F)cc1Cl)CN1CCc2ccccc2C1` (centres undefined), the Potency entry was “inactive”.

As to `O=C(CSc1nc2ccccc2c(=O)n1-c1ccc(F)cc1)NC1CC1`, the Potency result was “inactive”.

Consider `O=C(Nc1cccc(S(=O)(=O)N2CCCCC2)c1)c1ccc2c(c1)OCO2`, for which the Potency result was “inactive”.

On to `CCc1ccccc1NC(=O)CSc1nnc(-c2ccncc2)o1`, for which the Potency result is “inactive”.

As for `O=C(Nc1cccnc1Cl)c1cc(-c2cccc(Cl)c2)on1`, the Potency result is “inactive”.

On to `O=C(CNS(=O)(=O)c1ccc2ccccc2c1)Nc1ccc(F)c(F)c1F`, for which the Potency entry is “inactive”.

Turning to `Cc1ccc2nc(SCC(=O)NC3CCCC3)[nH]c2c1`, the Potency result was “inactive”.

`FC(F)(F)c1ccnc(Oc2ccc(C3=NCCS3)cc2)c1`: the Potency is 708 nM (active).

On to `O=C(OCC(=O)N1CCN(C(=O)c2ccco2)CC1)c1ccc(Cl)c(Cl)c1`, for which the Potency entry is “inactive”.

For the compound `CCCCN(C(=O)c1ccc2ccccc2c1)c1c(N)n(CCCC)c(=O)[nH]c1=O`, the Potency result is “inactive”.

Regarding `Cc1ccc(SCC(=O)Nc2ccc3c(c2)OCCO3)cc1`, the Potency is 3160 nM (active).

On to `COC(=O)c1ccc(NC(=O)Nc2ccc(C)cc2)cc1`, for which the Potency result was “inactive”.

In the case of `CCOc1ncccc1C(=O)Nc1ccc(S(=O)(=O)Nc2nc(C)cc(C)n2)cc1`, the Potency entry is “inactive”.

`COc1ccc(Nc2ncc(F)c(N3CCOCC3)n2)cc1`: the Potency is 891 nM (active).

In the case of `COC(=O)c1ccc(N2CCOCC2)c(NC(=O)c2ccc3c(c2)OCCO3)c1`, the Potency result is “inactive”.

Turning to `Cc1ccnc(NC(=O)CNC(=O)c2ccccc2)c1`, the Potency entry is “inactive”.

Regarding `CCCOc1ccc(C(=O)NCCc2ccccc2)cc1`, the Potency was 447 nM (active).

Turning to `COc1ccc(-c2nnc3n2CCCCC3)cc1`, the Potency result is “inactive”.

Turning to `CCOC(=O)c1cc(C(C)C)sc1NC(=O)COC(=O)c1nccnc1N`, the Potency result was “inactive”.

Take `Cc1cc(C)c(CN2CCN(C(=O)Cn3ccc(NC(=O)OCc4ccccc4)nc3=O)CC2)c(C)c1`: the Potency entry is “inactive”.

`CN(CCc1ccccc1)c1ccc([N+](=O)[O-])cn1`: the Potency entry was “inactive”.

On to `Cc1ccc2c(c1)C1CN(C)CCC1N2S(=O)(=O)c1cccc(F)c1` (centres undefined), for which the Potency entry was “inactive”.

For the compound `Nc1ccc(-c2nnc(-c3ccc(-c4ccccc4)cc3)o2)cc1`, the Potency was 2510 nM (active).

As for `CCOC(=O)c1c(CNCc2ccccc2F)c2sc(C)cc2n1C`, the Potency entry was “inactive”.

With `CC(=O)Nc1ccc(-c2csc(NC=C3C(=O)OC(C)(C)OC3=O)n2)cc1`, the Potency result is “inactive”.

Consider `O=C(Nc1ncccc1O)c1ccc(C(=O)c2ccccc2)cc1`, for which the Potency was 4470 nM (active).

Take `Cc1csc(NC(=O)C2CCN(S(=O)(=O)c3ccccc3)CC2)n1`: the Potency entry was “inactive”.

Turning to `Cc1ccc(C(=O)O/N=C(\N)c2ccccn2)cc1Cl`, the Potency was 3160 nM (active).

As to `O=C(Nc1cccc(-n2cnnn2)c1)c1cccnc1`, the Potency result was “inactive”.

As for `COc1ccc(C2COC(=O)C2=N)c(NC(=O)c2ccccc2)c1` (centres undefined), the Potency entry was “inactive”.

Take `COc1ccc(C(C)(C)C)cc1NC(=O)CCN1C(=O)C2CCCCC2C1=O` (centres undefined): the Potency entry was “inactive”.

For `COCCCNC(=O)COc1cc(C)c(Cl)c(C)c1`, the Potency result is “inactive”.

Regarding `Cc1ccc(S(=O)(=O)N2CCN(c3ncnc4ccccc34)CC2)cc1`, the Potency entry is “inactive”.

In the case of `Cc1ccc(NC(=O)CNCc2ccccn2)cc1S(=O)(=O)N(C)C`, the Potency entry was “inactive”.

As for `CC(NC(=O)c1ccc(S(=O)(=O)Nc2ccccc2)cc1)c1ccc(S(N)(=O)=O)cc1` (centres undefined), the Potency entry is “inactive”.

`Cc1ccc(C)c(NC(=O)CSc2nc3c(oc4ccccc43)c(=O)n2-c2ccccc2)c1`: the Potency entry is “inactive”.

As to `COc1cc2c(cc1OC)/C(=C/C(=O)c1ccc(NC(C)=O)cc1)NCC2`, the Potency result is “inactive”.

Take `O=C(CCNC(=O)c1ccc(Br)cc1)NCCCc1ccccc1`: the Potency result was “inactive”.

As to `O=C1c2cccc3c([N+](=O)[O-])ccc(c23)C(=O)N1CC1CCCO1` (centres undefined), the Potency result was “inactive”.

In the case of `COc1ccc2c(c1)c(C(=O)N/N=C/c1cccs1)c(C)n2C`, the Potency entry is “inactive”.

For the compound `Cc1ccc(NC(=O)CN(C)S(=O)(=O)c2cnc[nH]2)cc1C`, the Potency entry was “inactive”.

With `COc1cc2ccccc2cc1C(=O)Nc1ccncc1`, the Potency entry is “inactive”.

With `C/C(=N\NC(=O)c1cccnc1)c1ccc(-c2ccccc2)cc1`, the Potency entry was “inactive”.

As to `Cc1ccc(NC(=O)c2cccs2)cc1S(=O)(=O)N(C)C`, the Potency entry is “inactive”.

For the compound `COc1ccc(OCCNC(=O)c2cc(C3CC3)nc3c2cnn3C(C)C)cc1`, the Potency result is “inactive”.

On to `CCc1ccc(-c2nn(-c3ccccc3C)cc2C(=O)N2CCN(C3CCS(=O)(=O)C3)CC2)cc1` (centres undefined), for which the Potency entry was “inactive”.

As for `C=CCc1c(C)nc2cc(-c3ccccc3)[nH]n2c1=O`, the Potency is 1410 nM (active).

On to `CCOc1cccc(NC(=O)CC#N)c1`, for which the Potency result was “inactive”.

For the compound `Cc1nc2cc(-c3ccc(F)cc3)nn2c(N2CCOCC2)c1C`, the Potency result was “inactive”.

Take `COc1ccc(C(=O)/C=C/c2ccc(OC3CSC3)cc2)cc1`: the Potency entry was “inactive”.

For `COC(=O)Cn1cc(C(=O)c2cccs2)c2ccccc21`, the Potency entry was “inactive”.

Take `CC(=O)Nc1ccc(S(=O)(=O)N2CCN(S(=O)(=O)c3cccs3)CC2)cc1`: the Potency result is “inactive”.

Regarding `COc1cc(C(=O)NCC2(c3ccccc3)CCCC2)ccc1OC(C)C`, the Potency entry is “inactive”.

`NS(=O)(=O)c1ccc2nc(NC(=O)C3=COCCO3)sc2c1`: the Potency is 1120 nM (active).

As for `Cc1ccc(-n2nc3cc(C)c(NC(=O)c4cccnc4)cc3n2)cc1`, the Potency was 3550 nM (active).

`O=C(C(=O)N1CCc2ccccc2C1)N1CCc2ccccc2C1`: the Potency result is “inactive”.

In the case of `CC(=O)Nc1cc2ccc(OC(C)=O)cc2oc1=O`, the Potency entry was “inactive”.

As for `O=C(CN1CCCCCC1)Nc1ccc(Br)cc1[N+](=O)[O-]`, the Potency entry is “inactive”.

Regarding `CC(=O)N1CCOc2ccc(S(=O)(=O)N3CCC(C(=O)Nc4ccccc4F)CC3)cc21`, the Potency entry is “inactive”.

With `Cc1c(NC(=O)Nc2ccccc2)cccc1[N+](=O)[O-]`, the Potency entry was “inactive”.

As for `CCOC(=O)CCCNC(=O)COC(=O)/C=C/c1ccc2c(c1)OCO2`, the Potency result was “inactive”.

Take `C/C(=N\NC(=O)c1nc(C)cc(C)n1)c1ccccc1`: the Potency was 1780 nM (active).

Take `N#Cc1nc(Cc2cccc3ccccc23)oc1NCc1ccc2c(c1)OCO2`: the Potency result was “inactive”.

`COc1ccc(-c2cn3ccc(C)cc3n2)cc1`: the Potency was 112 nM (active).

On to `Cc1ccc(-n2nc(C)c(C(=O)O)c2-n2cccc2)cc1`, for which the Potency entry was “inactive”.

For `O=C(COC(=O)c1cccc(Cl)c1)NC1CCCCCCC1`, the Potency result was “inactive”.

Turning to `Cc1ccoc1C(=O)Nc1cccc(Oc2ccccc2)c1`, the Potency was 3980 nM (active).

Turning to `COc1ccc(C2=NN(c3nc4ccccc4s3)C(=O)C2)cc1`, the Potency entry was “inactive”.

On to `COc1ccc([C@H]2CC(=O)C=C(c3ccc(C)cc3)C2)cc1`, for which the Potency result was “inactive”.

On to `COc1ccc(C(=O)/C=C/Nc2ccccn2)cc1`, for which the Potency was 100 nM (active).

For the compound `Cc1cc(N)n2nc(-c3ccc(C(C)(C)C)cc3)cc2n1`, the Potency was 2510 nM (active).

As for `COc1ccc(S(=O)(=O)N2CCN(CC(=O)NCC3(N4CCOCC4)CCCCC3)CC2)cc1`, the Potency result was “inactive”.

For `C/C(CC(=O)Nc1cccc(F)c1)=N\NC(=O)C(=O)NC1CCCCC1`, the Potency result is “inactive”.

As to `CCCSC(=S)NC1CCS(=O)(=O)C1` (centres undefined), the Potency entry is “inactive”.
